Bioassay records deposited in PubChem BioAssay by The Scripps Research Institute Molecular Screening Center.
TEAD-YAP block: TEAD-YAP interaction inhibition; HEK-TIYL cells, TEAD-Gal4/YAP UAS-luciferase luminescence; inhibition, % at 9.12 µM; 640,000 compounds, 1.4% hits; AID 1259422; in the data active = inhibition above about 32%
GPR151 activ: activators of human GPR151; PathHunter beta-arrestin GPR151 cells, luminescence; 650,000 compounds, 1% hits; activation, % at 11.2 µM; AID 1508602; Q8TDV0; in the data active = activation above about 4.9%
MITF primary: blocks human microphthalmia-associated transcription factor; O75030; AlphaScreen MITF homodimerization, bead proximity signal; inhibition, % at 2.6 µM; 650,000 compounds, 0.91% hits; in the data active = inhibition above about 50%
FBW7 act: human FBW7 E3 ligase activation, primary screen | Q969H0 | AlphaScreen FBW7–phospho-cyclin E peptide binding, activator screen | normalized activity (activation), % at 26.1 µM | 650,000 compounds, 0.13% hits | AID 1259310; in the data active = normalized activity above about 1.9%;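 also: purified mutant Fbw7 with reduced substrate affinity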
Target sequence (Q969H0 whole entry, looked up): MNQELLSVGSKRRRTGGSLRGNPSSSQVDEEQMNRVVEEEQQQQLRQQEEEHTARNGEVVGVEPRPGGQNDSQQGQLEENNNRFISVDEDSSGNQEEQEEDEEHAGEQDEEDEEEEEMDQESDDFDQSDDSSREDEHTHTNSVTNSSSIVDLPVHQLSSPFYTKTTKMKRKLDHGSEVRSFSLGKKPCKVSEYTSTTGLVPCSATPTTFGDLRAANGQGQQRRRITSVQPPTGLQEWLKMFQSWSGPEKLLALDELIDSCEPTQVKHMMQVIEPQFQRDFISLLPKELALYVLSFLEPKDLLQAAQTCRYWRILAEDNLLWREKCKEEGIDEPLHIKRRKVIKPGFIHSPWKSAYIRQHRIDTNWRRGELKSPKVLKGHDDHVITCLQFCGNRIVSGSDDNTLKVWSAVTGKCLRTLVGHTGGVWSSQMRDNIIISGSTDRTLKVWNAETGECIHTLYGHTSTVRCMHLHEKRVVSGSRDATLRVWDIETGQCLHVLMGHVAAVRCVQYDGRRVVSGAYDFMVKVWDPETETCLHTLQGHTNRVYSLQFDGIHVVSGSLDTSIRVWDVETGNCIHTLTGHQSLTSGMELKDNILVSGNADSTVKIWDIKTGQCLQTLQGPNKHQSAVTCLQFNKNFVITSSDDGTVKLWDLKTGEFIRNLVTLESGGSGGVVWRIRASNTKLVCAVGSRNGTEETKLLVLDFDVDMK
MITF confirm: confirmation of human MITF inhibitors; shares compounds with MITF primary; AlphaScreen MITF homodimerization, biotin/His-MITF beads; inhibition, % at 2.6 µM; 4,700 compounds, 16% hits; AID 1259372;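 active = inhibition above a cutoff derived from the DMSO control wells, cut at about 28% in these data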;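 also: inhibitors lower the bead chemiluminescence by keeping MITF from dimerizing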
AS interf DR: AlphaScreen optical interference, dose response counter-screen; shares compounds with MITF primary; AlphaScreen optical interference counterscreen, cell-free; IC50, µM; 480 compounds, 6% hits; AID 1259373; call rule not given here
AS interf ctr: counter-screen: compounds optically interfering with AlphaScreen. shares compounds with MITF primary. 4,700 compounds, 7.6% hits. AID 1259376. LysRS AlphaScreen counterscreen, signal interference, triplicate. inhibition, % at 2.6 µM;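 active = inhibition above a cutoff derived from the DMSO control wells, cut at about 30% in these data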
Hits are given with their value; n = inactive; x = no result shown. Sampled rows, rich in hits. Any-hit rate of the full collection: about 3.5%.

SMILES | TEAD-YAP block | GPR151 activ | MITF primary | FBW7 act | MITF confirm | AS interf ctr | others
CCOC(=O)/C(Br)=N\Nc1ccc(C)cc1 | n | n | 84 | n | n | n
Cc1cc(NC(=O)Cn2nc(C(=O)N3CCOCC3)cc2C)c2ccccc2n1 | n | n | n | n | x | x
O=c1cc(-c2ccccn2)[nH][nH]1 | n | n | 114 | n | 110 | 101
COc1cc(CN2CCN(C3CCC(c4ccccc4)CC3)CC2)cc(OC)c1OC (centres undefined) | n | n | 69 | n | n | n
COc1ccc(Br)cc1CN1CCN(C(=O)c2cccc(Cl)c2)CC1 | n | n | 53 | n | n | n
CCCNC(=O)Nc1ccc(Cl)c(C(=O)O)c1 | n | n | 64.3 | n | n | n
Cc1cc(C)c(C)c(S(=O)(=O)N2CCN(c3cccc(C(F)(F)F)c3)CC2)c1C | n | n | 63 | n | n | n
Cc1cccc(OCC(O)CNCCCn2ccnc2)c1 (centres undefined) | n | n | 65 | n | n | n
O=C(/C=C/c1ccccc1)c1c(O)c2ccccc2[nH]c1=O | n | n | n | n | x | x
CCN(c1ccc(F)cc1)S(=O)(=O)c1cccc2nonc12 | n | n | n | n | x | x
CC(=O)c1ccc(-n2c(-c3cc(-c4ccco4)[nH]n3)n[nH]c2=S)cc1 | n | n | 61 | n | n | 37
O=C(CNCc1ccccc1)Nc1ccc(Cl)c(Cl)c1 | n | n | n | n | x | x
O=C(c1cccc(Cl)c1)N1CCC(N2CCN(c3ccccc3)CC2)CC1 | n | n | 79.1 | n | n | n
CCN1CCN(CCCOc2ccc(Cl)cc2Br)CC1 | n | n | 68.1 | n | n | n
C=CCc1cc(C)ccc1OCCOCCn1ccnc1 | n | n | 66 | n | n | n
COc1ccc(C(N)c2nccn2C)cc1OC (centres undefined) | n | n | 64 | n | n | 61
Cc1cccc(NC(=O)CSc2ncc(-c3ccccc3)[nH]2)c1 | n | n | 81 | n | n | n
CCOc1ccc(/C(O)=C2/C(=O)C(=O)N(Cc3cccnc3)C2c2ccc(C)cc2)cc1C (centres undefined) | n | n | n | n | x | x
O=C(Nc1ccc(N2CCOCC2)cc1)c1ccnc(Nc2ncccn2)c1 | n | n | 58.6 | n | 84.0 | n | AS interf DR=n
O=C(NC1CC1)c1ccc(-c2nc(NCc3cccc(C(F)(F)F)c3)c3ncn(-c4ccsc4)c3n2)cc1 | n | n | n | n | x | x
O=C1CCC2C(=O)N(C3CCCCC3)C(=O)C2C1 (centres undefined) | n | n | n | n | x | x
COc1cc(CN2CCN(Cc3cccc(Cl)c3)CC2)c([N+](=O)[O-])cc1OC | n | n | 57 | n | n | n
C=CCc1cc(OC)ccc1OCCNCCN | n | n | n | n | x | x
COc1cc(OC)c(OC)cc1CN1CCN(Cc2cc(OC)c(O)c(OC)c2)CC1 | n | n | 60 | n | n | n
CN1CCN(CC(=O)NCc2ccc3c(c2)OCO3)CC1 | n | n | 83.3 | n | n | n
SMILES | TEAD-YAP block | GPR151 activ | MITF primary | FBW7 act | MITF confirm | AS interf ctr | others
CCCOC(=O)c1c(N)sc2c1CCC(C)C2 (centres undefined) | n | n | n | n | x | x
c1ccc(-c2cc(N3CCOCC3)nc(-c3ccccn3)n2)cc1 | n | n | 76.9 | n | n | n
CCOC(=O)c1c(NC(=O)c2cc(-c3ccccc3C)nc3ccccc23)sc2c1CCCCCC2 | n | n | 68.7 | n | n | n
COc1ccc([N+](=O)[O-])cc1N(CC(=O)N(C)Cc1ccccc1)S(C)(=O)=O | n | n | n | n | x | x
CC1CCC(N2CCN(Cc3ccccc3[N+](=O)[O-])CC2)CC1 (centres undefined) | n | n | 69 | n | n | n
CCOc1ccc(NC(=O)N2CCC(NC(=O)c3cccc([N+](=O)[O-])c3)CC2)cc1 | n | n | n | n | x | x
Cc1nc2nc(SCC(=O)NC3CCCCC3)nn2c(C)c1Cc1ccc(Cl)cc1 | n | n | n | n | x | x
COc1cccc(CN2CCN(Cc3ccccc3[N+](=O)[O-])CC2)c1 | n | n | 64 | n | n | n
CCOC(=O)c1c(NC(=O)c2ccc(C)cc2)sc(C(=O)N2CCOCC2)c1C | n | n | n | n | x | x
N#Cc1ccc(Nc2ncc(Cl)c(Nc3ccccc3C(N)=O)n2)cc1 | n | n | n | n | x | x
CCOC(=O)CCC(=O)Nc1cc([N+](=O)[O-])ccc1F | n | n | n | n | x | x
COCCOC(=O)c1ccc(NC(=O)c2cccnc2)cc1 | n | n | n | n | x | x
CS(=O)(=O)N(CC(=O)Nc1ccc(F)cc1)c1ccc(Oc2ccccc2)cc1 | n | n | 68 | n | n | n
CCOC(=O)CN1C(=O)S/C(=C/c2cc(OCC)c(O)c([N+](=O)[O-])c2)C1=O | n | n | n | n | x | x
O=C(CSc1nc(NC2CCCCC2)c2ccccc2n1)NC1CCCCC1 | n | n | 58.3 | n | n | n
Cc1ncc(CO)c(/C=N/NC(=O)c2ccc([N+](=O)[O-])cc2Cl)c1O | n | n | 67 | n | n | 96
Cc1ncc(CO)c(/C=N/NC(=O)c2ccc(Cl)cc2O)c1O | n | n | 60 | n | n | 32
CCC(C)NCCOCCOc1ccc(C)cc1Cl (centres undefined) | n | n | 77 | n | n | n
CC(C)(C)c1ccc(C2CC(=O)C(C=NCCN3CCN(C(=O)Nc4ccccc4)CC3)=C(O)C2)cc1 (centres undefined) | n | n | n | n | x | x
Cc1cc(OCCOCCN2CCNCC2)ccc1Cl | n | n | 68.3 | n | 74.1 | n | AS interf DR=n
Cc1[nH]c(=O)[nH]c1C(=O)CCCCC(=O)OCC(=O)Nc1ccccn1 | n | n | 116 | n | 118 | 97
Cc1c(C#N)c(O)n(CCCO)c(=O)c1N=Nc1c(C)n(C)n(-c2ccccc2)c1=O | n | n | 83.5 | n | n | 100.3
O=C(N/N=C/c1ccccn1)c1ccccn1 | n | n | n | n | x | x
O=C(O)CCCC[C@@H]1SC[C@@H]2NC(=O)N[C@@H]21 | x | n | 122 | n | 124 | 100
COc1cccc(C(=O)N2CCN(Cc3ccc(OC)c(Br)c3)CC2)c1 | n | n | 52 | n | n | n
SMILES | TEAD-YAP block | GPR151 activ | MITF primary | FBW7 act | MITF confirm | AS interf ctr | others
NC(=O)c1ccc(SCC(=O)O)c([N+](=O)[O-])c1 | n | n | n | n | x | x
COc1ccc(CCN2COc3c(cc(Cl)c4cccnc34)C2)cc1OC | 39.0 | n | 67.7 | n | 94.1 | 100.3
Cc1nc2ccc(Nc3nccc(-c4cncc(N5CCOCC5)c4)n3)cc2o1 | n | n | n | n | x | x
O=C(NCc1n[nH]c(=S)n1-c1cccc(Cl)c1)c1ccc(S(=O)(=O)N2CCOCC2)cc1 | n | n | n | n | x | x
COC(=O)C1=CN(Cc2ccc(OC)c(OC)c2)C=C(C(=O)OC)C1c1ccc(OCc2ccccc2)c(OC)c1 | n | n | n | n | x | x
O=S1(=O)CC(OS(=O)(=O)c2ccccc2)C(OS(=O)(=O)c2ccccc2)C1 (centres undefined) | n | n | 70.7 | n | n | n
